CYP2C19 activ – activators of human cytochrome P450 2C19. activation factor at 5 µM. 96,000 tested, under 10 active. P33261. AID 1025. recombinant CYP2C19, luciferin-H EGE luminescence; active compounds read high; 0 = fully inhibited enzyme, 1 = untreated enzyme;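 active means activation factor of at least 2 at 5 µM in the primary screen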
PostGolgi ctrl – yeast control strain growth, post-Golgi counter-screen; actives 5% (n = 98,000); inhibition, % at 10 µM; AID 738; efflux-deficient yeast background strain, growth absorbance A615, 16 h
CYP2C19 inhib – inhibitors of human CYP2C19 | P33261 | CYP2C19 Supersomes, luciferin-H EGE luminescence, 30 min | inhibition, % at 5 µM | actives 21% (n = 96,000) | AID 778;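 active means CYP2C19 inhibition above a set limit at 5 µM in the primary screen, cut at about 50% in these data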
CYP2C9 inhib – blocks human cytochrome P450 2C9 | P11712 | CYP2C9 Supersomes, luciferin-H conversion, luminescence | inhibition, % at 5 µM | actives 20% (n = 96,000) | AID 777;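 active means blocking of liver enzyme CYP2C9 beyond about 50% at 5 µM, limit read from the data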
Target sequence (P11712 whole entry, looked up): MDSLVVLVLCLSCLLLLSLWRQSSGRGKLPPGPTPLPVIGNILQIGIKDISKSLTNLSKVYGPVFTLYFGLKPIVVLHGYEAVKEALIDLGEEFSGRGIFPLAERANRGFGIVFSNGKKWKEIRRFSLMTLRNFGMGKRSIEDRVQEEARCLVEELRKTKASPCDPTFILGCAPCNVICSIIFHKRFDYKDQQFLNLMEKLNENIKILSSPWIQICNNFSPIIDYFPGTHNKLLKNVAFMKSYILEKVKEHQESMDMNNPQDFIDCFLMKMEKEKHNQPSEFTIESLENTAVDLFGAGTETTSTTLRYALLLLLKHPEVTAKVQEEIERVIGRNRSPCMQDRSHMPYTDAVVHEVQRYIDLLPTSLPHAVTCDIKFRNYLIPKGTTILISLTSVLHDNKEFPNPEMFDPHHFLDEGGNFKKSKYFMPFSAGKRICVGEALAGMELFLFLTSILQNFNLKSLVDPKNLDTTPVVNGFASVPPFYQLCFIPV
CYP2C9 act – activators of human CYP2C9; actives 1.4% (n = 96,000); recombinant CYP2C9, luciferin-H conversion, luminescence; active compounds read high; factor 1 = untreated enzyme, 0 = blocked; activation factor at 5 µM; P11712; AID 1024;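 active means activation factor of 2 or more for CYP2C9 at a 5 µM dose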
PostGolgi yeast – growth inhibition of a yeast mutant, post-Golgi transport screen; actives 0.9% (n = 98,000); inhibition, % at 10 µM; post-Golgi transport phenotypic cell assay; AID 739;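 further: yeast cells grown in 1536-well plates; yeast grown about 18 h at 30C before absorbance read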
A number is an active result; n = inactive; x = no result shown. A selection: hits, their analogues and other compounds. The true share with any hit is near 32%. Unless noted, no stated cut-off is given here; in the data, active means inhibition above about 30%; inactive means the rest.

SMILES	CYP2C19 activ	PostGolgi ctrl	CYP2C19 inhib	CYP2C9 inhib	CYP2C9 act	PostGolgi yeast
C=CCn1c(SCC(=O)NCCCC)nc2scc(-c3ccco3)c2c1=O	x	n	x	x	x	n
COc1ccc(NC(=O)CCc2nc(-c3ccccc3F)no2)cc1	n	n	78	69	n	n
CCCCCCc1nc2c(=O)[nH]c3ccccc3c2o1	n	n	n	n	n	n
CCOC(=O)c1ccc(NC(=O)C(CC)(CC)C(=O)OCC)cc1	n	n	76.9	64.7	n	n
CCC1(c2ccccc2)NC(=O)N(CC(=O)Nc2cccc(C#N)c2)C1=O (stereo not given)	n	n	70.9	n	n	n
Cn1c(=O)c2cc(S(=O)(=O)NC(C(=O)NCc3ccccn3)c3ccccc3)ccc2n(C)c1=O (stereo not given)	n	n	n	n	n	n
Cc1onc(-c2ccccc2Cl)c1C(=O)Nc1nnc(-c2ccc(Br)cc2)s1	n	n	n	n	n	n
CCOC(=O)C1=C(Cc2ccc(Cl)cc2)C(=O)c2ccccc2C1=O	n	n	99.5	94.8	n	n
CC1=C(C(=O)OCc2ccccc2)C(c2cccnc2)n2ncnc2N1 (stereo not given)	n	n	n	n	n	n
COc1ccc(-c2occ(C(=O)O)c2C(=O)O)cc1	n	n	n	n	n	n
O=c1c2ccccc2c2ccccc2c(=O)n1Cc1ccco1	n	n	81	73	n	n
CCc1ccc(C(=O)CSc2n[nH]c(-c3ccncc3)n2)cc1	n	n	86.6	96.6	n	n
C=CCN(C(=O)c1cccc(S(=O)(=O)N2CCN(C)CC2)c1)c1nc(-c2ccccc2)cs1	n	n	79	77	n	35
CCOC(=O)N1CCC(NC(=O)CCc2c(C)nc3ncnn3c2C)CC1	n	n	n	n	n	n
Cc1ccc(CNC(=O)c2ccc(Cl)cc2[N+](=O)[O-])cc1	n	n	n	n	n	n
O=C(N/N=C/c1cn(-c2ccccc2)nc1-c1ccc(F)cc1)c1ccc(Br)o1	n	n	n	n	n	n
Cc1ccc2c(c1)c1c(n2CC2COC(C)(C)O2)C(=O)CCC1 (stereo not given)	n	n	76	73	n	n
CCOc1ccc(N(CC(=O)NC(C)(C)C)C(=O)c2ccco2)cc1	n	n	n	90	n	n
Cc1cc(NC(=O)NC2CCCN2S(=O)(=O)c2ccc(Cl)cc2)no1 (stereo not given)	n	n	80.0	60.5	n	n
Clc1cccc(CSc2nnc(-c3ccccn3)n2Cc2ccco2)c1	n	n	50	85	n	n
c1ccc(-c2noc(CSc3nnc(Cc4cccs4)n3-c3ccccc3)n2)cc1	x	n	x	x	x	n
CNS(=O)(=O)c1ccc(Oc2ccc(S(=O)(=O)NC)cc2)cc1	n	n	n	n	n	n
COc1ccccc1C1CC(c2ccccc2)Nc2ncnn21 (stereo not given)	n	n	87	n	n	n
C=C1Cn2c(nnc2-c2ccc(Cl)cc2)S1	n	n	n	n	n	n
Clc1cccc(CSc2nnc(-c3sccc3-n3cccc3)o2)c1	n	n	n	n	n	n
SMILES	CYP2C19 activ	PostGolgi ctrl	CYP2C19 inhib	CYP2C9 inhib	CYP2C9 act	PostGolgi yeast
NC(=O)C1CCN(C(=O)Nc2ccccc2)CC1	n	x	n	n	n	x
Cc1ccc(O)c(C(=O)c2cnn(-c3ccccc3)c2)c1	n	n	n	n	n	n
CCNC(=O)NC(=O)C(C)SCc1ccccc1C (stereo not given)	n	n	67.4	n	n	n
CC(=O)C1=C(O)C(=O)N(Cc2ccccc2)C1c1ccco1 (stereo not given)	n	n	n	n	n	n
C=CCN1C(=O)C2C(C(=O)NC3CCCCC3)C3C=CC2(O3)C1C(=O)NC1CCCC1 (stereo not given)	n	n	n	n	n	n
CCNC(=O)CN1C(=O)NC2(CCCc3cc(OC)ccc32)C1=O (stereo not given)	n	n	n	n	n	n
COc1ccc(S(=O)(=O)Nc2cccc(C)n2)c2ccccc12	n	n	67	n	n	n
O=C(COC(=O)c1ccccn1)Nc1ncc(C(F)(F)F)cc1Cl	n	n	n	n	n	n
CCN(CC)c1ncccc1C(=O)NCc1cccs1	n	n	99	65	n	n
CN1CCN(C(c2cccc(C(F)(F)F)c2)c2nnnn2C(C)(C)C)CC1 (stereo not given)	n	n	n	n	n	n
CCOC(=O)c1sc(NC(=O)CSc2nc(-c3ccco3)cc(C(F)(F)F)n2)c(C(=O)OC)c1C	n	n	n	71.5	n	n
O=C(CCCc1cccs1)N1CCN(S(=O)(=O)c2ccccc2Br)CC1	n	n	n	69	n	n
CCSCc1nnc(SCC(=O)Nc2cccc(SC)c2)n1C	n	n	91	n	n	n
CCCN(CCC)C(=O)c1cc(-c2ccc3c(c2)OCO3)nc2ccccc12	n	n	97.0	100.3	n	n
NC(=O)c1cc(Cc2ccccc2)sc1NC(=O)c1ccco1	n	45	n	56	n	n
CCOc1cccc(-c2nnc3sc(-c4cc(OC)c(OC)cc4OC)nn23)c1	n	x	n	n	n	x
Cc1cccc(N2CCN(C(=O)c3cccn4c(=O)c5c(C)c(C)sc5nc34)CC2)c1C	n	n	92	96	n	n
CC(C)CN(C(=O)COC(=O)c1cc2c(s1)CCC2)C1CCS(=O)(=O)C1 (stereo not given)	n	n	n	n	n	n
O=C(COC(=O)C1CC(=O)N(C2CCCCC2)C1)c1ccc(F)cc1 (stereo not given)	n	n	n	n	n	n
Cn1nc(-c2ccc(N3CCOCC3)c(NS(=O)(=O)c3ccc(Cl)cc3)c2)c2ccccc2c1=O	n	30	86	84	n	n
N#Cc1c(-c2ccccc2)c(-c2ccccc2)n(Cc2ccco2)c1NC(=O)c1cccs1	n	n	n	64	n	n
O=C(NCCN1CCOCC1)c1noc2c1CCc1ccccc1-2	n	n	n	n	n	n
CCN1CCN(Cc2c(O)c(Cl)cc3c(C)cc(=O)oc23)CC1	n	n	n	n	n	n
CCOC(=O)c1cc(C)n(Cc2ccccc2)c1C	n	n	65.3	50.1	n	n
COc1ccc(-c2c(C#N)c(N)nc3c2CCCCCC3)cc1OC	n	n	n	n	n	n
SMILES	CYP2C19 activ	PostGolgi ctrl	CYP2C19 inhib	CYP2C9 inhib	CYP2C9 act	PostGolgi yeast
COc1cc2c(cc1OC)C1=C(C#N)CCC(=O)N1CC2	x	n	x	x	x	n
CCOC(=O)c1cc2c(=O)n3cccc(C)c3nc2n(Cc2ccco2)c1=NC(=O)c1ccccc1	x	n	x	x	x	n
Cc1ccc(N(C(=O)Cn2nnc3ccccc32)C(C(=O)NCc2ccco2)c2ccc(C)o2)cc1 (stereo not given)	n	n	n	n	n	n
COc1ccccc1N1CCN(C(=O)CCNS(=O)(=O)c2ccc(Br)s2)CC1	n	n	n	80	n	n
O=C(CNS(=O)(=O)c1ccc2ccccc2c1)OCc1nnc(-c2ccccc2)o1	n	n	n	n	n	n
O=C(NCC(c1cccnc1)N1CCOCC1)c1ccc2c(c1)OCO2 (stereo not given)	x	n	x	x	x	n

Bioassay records (PubChem)
